# In all, about 4,900 compounds went through this assay and about 2,100 (43%) were called active.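 The calls were made as follows: active = thallium signal inhibited by more than 5 SD of the compound-free buffer control wells, on both duplicate plates; inactive = the rest.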 So high a share suggests a set chosen from earlier hits. Only a sample is shown.
# Target: Potassium channel subfamily K member 9 (Homo sapiens) (UniProt Q9NPC2)
# Test: KCNK9 potassium channel inhibitors, confirmation, HEK293 cells, thallium flux, duplicate (AID 492992);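 as to inhibition: 0% = assay buffer control wells without compound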
# Details: FluxOR thallium flux fluorescence, at 10 µM; stronger effect = higher value
# Chain of Potassium channel subfamily K member 9 (Homo sapiens) (Q9NPC2 whole entry, looked up): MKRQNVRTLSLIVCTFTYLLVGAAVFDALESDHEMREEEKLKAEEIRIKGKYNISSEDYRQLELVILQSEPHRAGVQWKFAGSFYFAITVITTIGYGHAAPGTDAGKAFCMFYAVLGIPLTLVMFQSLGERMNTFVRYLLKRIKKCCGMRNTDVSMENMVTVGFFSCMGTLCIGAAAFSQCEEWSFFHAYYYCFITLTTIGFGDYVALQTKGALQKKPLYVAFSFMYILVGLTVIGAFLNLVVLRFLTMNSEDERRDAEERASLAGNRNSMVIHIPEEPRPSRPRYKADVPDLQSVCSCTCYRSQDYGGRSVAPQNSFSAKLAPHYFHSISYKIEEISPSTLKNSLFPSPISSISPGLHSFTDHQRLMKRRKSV
row,Compound,inhibition
1,Cc1ccc(N2CCN(S(=O)(=O)c3ccc(F)cc3)CC2)c(C)c1,inactive
2,Cc1cc(Oc2ccc(Cl)cc2)nc(SCC(=O)c2ccccc2)n1,34% (active)
3,CCOc1ccc(OCc2ccc(C(=O)Nc3cccc(C)n3)o2)cc1,inactive
4,CCN(CC)S(=O)(=O)c1ccc(N(C)Cc2ccc(C(F)(F)F)cc2)nc1,inactive
5,C[C@@]12C(=O)N(c3cccc(Br)c3)C(=O)N1[C@H](c1ccc(Cl)cc1)[C@@H]1C(=O)N(C3CCCCC3)C(=O)[C@@H]12,inactive
6,COc1cccc(-c2cnc(OC(C)(C)C)nc2OC(C)(C)C)c1,inactive
7,Cc1cc2ccccn2c1C(=O)c1cccc(S(=O)(=O)N2CCOCC2)c1,inactive
8,COC(=O)c1sc(-c2ccc(C(C)(C)C)cc2)cc1NC(=O)/C=C/C(=O)O,inactive
9,O=S(=O)(Nc1cccc(Oc2ccc(Cl)cc2)n1)c1ccc(F)cc1,inactive
10,Cc1ccc(CN2CCN(/N=C/c3ccco3)CC2)c(C)c1,inactive
11,c1ccc(C(c2ccccc2)N2CCN(Cc3nnnn3C3CCCCC3)CC2)cc1,34.5% (active)
12,COc1cccc(CN(C)C(=O)CC23CC4CC(CC(C4)C2)C3)c1OC,inactive
13,COc1ccc(C(=O)C2CCCN(C(=O)c3cc(C)on3)C2)cc1F (configuration not stated),inactive
14,O=C(CNCCC1=CCCCC1)Nc1ccccc1N1CCCCCC1,51.5% (active)
15,CCN(CC)C(=O)CC1(c2ccccc2OC)CCOC(C(C)C)C1 (configuration not stated),36.5% (active)
16,COc1ccc(C(=O)NN2C(=O)C3C(c4ccccc4)C=CC(c4ccccc4)C3C2=O)cc1 (configuration not stated),inactive
17,COc1cccc(-c2nn(C)c3sc(C(=O)N4CCN(c5ccccc5)CC4)cc23)c1,inactive
18,Cc1ccc(S(=O)(=O)N2CCN(C(=O)COC(=O)c3c(C)cc(C)cc3C)CC2)c(C)c1,inactive
19,C=CCN(N=Nc1cccc([N+](=O)[O-])c1)c1cccc([N+](=O)[O-])c1,57.5% (active)
20,O=C(Nc1cc(Cl)cc(Cl)c1)C(NCCCO)c1ccccc1 (configuration not stated),inactive
21,COC(=O)c1cccc(C(=O)N2CCCC(Nc3ccc4c(c3)OCCO4)C2)c1 (configuration not stated),inactive
22,Cc1ccccc1N1CCN(Cc2nc(Cc3ccccc3F)no2)CC1,inactive
23,COc1ccc(-c2nc(CCNC(=O)c3ccc(Br)o3)cs2)cc1,28.5% (active)
24,Cc1cc(C=O)c(C)n1-c1ccc(NC2CCCCC2)c([N+](=O)[O-])c1,63% (active)
25,COc1ccc(C(C)=O)cc1COc1ccc(Cl)c(C)c1,46% (active)
26,Cc1cccc(N(C)C(=O)CN2C(=O)COc3ccc(S(=O)(=O)N4CCCCCC4)cc32)c1,inactive
27,C=CCOc1ccc(/C=N/NC(=O)C(C)Sc2ccccn2)cc1OCC (configuration not stated),46.5% (active)

# Source: PubChem BioAssay AID492992 (Johns Hopkins Ion Channel Center, 2010)
